# According to PubChem BioAssay:
# “And” between values parts separate entries of the source, which are not always exact repeats. Equal entries are not always repeated. The source made the active and inactive calls.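 How the source made its calls, unless noted: active means normalized viability below 100% at a tested concentration; inactive means the rest.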
# How the values were obtained:
# [1] = Cy5 fluorescence interference with SSB-bound oligo, artefact control for HCV NS3 helicase inhibitor project, biochemical, NIH Clinical Collection, E. coli SSB (AID 743268; call rule not given here)
# [2] = tested on: Hepatitis C virus NS3 helicase; test: HCV NS3 helicase inhibitors, primary screen, biochemical, fluorescence polarization, NIH Clinical Collection (AID 743270; call rule not given here); settings: NS3 helicase binding to Cy5-dT15 DNA, stronger effect = higher value, concentration not given here
# [3] = target: Single-stranded DNA-binding protein (Escherichia coli (strain K12)) (UniProt P0AGE0); test: E. coli SSB displacement from DNA, counter-screen for HCV NS3 helicase inhibitor project, biochemical, fluorescence polarization, NIH Clinical Collection (AID 743271; in the data active means inhibition above about 28%); settings: stronger effect = higher value, concentration not given here
# [4] = fluorescence interference in NS3h assay format, artefact control for HCV NS3 helicase inhibitor project, biochemical, NIH Clinical Collection (AID 743272; call rule not given here;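 further: HCV NS3 helicase with a Cy5 labelled single stranded DNA probe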); settings: fluorescence interference counterscreen, stronger effect = lower value
# [5] = target: 6-phosphogluconate dehydrogenase, decarboxylating (Homo sapiens) (UniProt P52209); test: 6PGD enzyme inhibitors, primary screen, biochemical, human, recombinant enzyme, NADPH absorbance (AID 1159550;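 active means at least 20% inhibition of 6-phosphogluconate dehydrogenase activity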); settings: recombinant 6PGD, NADPH absorbance 341 nm; at 10 µM; stronger effect = higher value
# 6-phosphogluconate dehydrogenase, decarboxylating (Homo sapiens), sequence (P52209 whole entry, looked up): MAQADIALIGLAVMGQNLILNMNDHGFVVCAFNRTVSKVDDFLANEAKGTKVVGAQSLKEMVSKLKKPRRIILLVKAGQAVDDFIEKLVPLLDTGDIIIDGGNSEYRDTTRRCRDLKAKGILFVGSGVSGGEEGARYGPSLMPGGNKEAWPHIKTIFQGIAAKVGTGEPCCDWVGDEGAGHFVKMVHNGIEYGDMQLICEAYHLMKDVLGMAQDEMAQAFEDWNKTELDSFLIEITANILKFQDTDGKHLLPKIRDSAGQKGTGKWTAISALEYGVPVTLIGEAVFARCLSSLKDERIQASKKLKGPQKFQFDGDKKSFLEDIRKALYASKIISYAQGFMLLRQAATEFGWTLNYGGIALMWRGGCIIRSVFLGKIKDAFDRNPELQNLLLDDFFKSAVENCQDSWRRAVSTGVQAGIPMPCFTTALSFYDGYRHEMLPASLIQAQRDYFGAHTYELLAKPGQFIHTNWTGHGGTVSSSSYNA
# [6] = modulation of C. elegans fzo-1 (AID 1259413; call rule not given here;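 further: fzo-1 mutant C. elegans worms in liquid wells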); settings: C. elegans fzo-1 modulator screen, mean read-out; stronger effect = higher value
# [7] = differential killing of epithelial or mesenchymal cells, primary screen, imaging, PC-3E GFP, TEM4-18 mCherry, co-culture (AID 1345086;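 active means compounds killing one labelled cell type while sparing the other, by normalised counts and ratio limits, not self-fluorescent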;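 on all read-outs here: cells exposed to compound for 72 h before imaging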;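 on red/green cell ratio (normalised): normalised mesenchymal count divided by normalised epithelial count so high means epithelial killing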); settings: imaging cell counts, at 1 µM; for red/green cell ratio (normalised): actives lie on both sides, counts scaled to control wells, 1 = unselective
# [8] = ovarian cancer cell viability with rucaparib, profiling panel, oncology-focused library, rucaparib conditional (AID 1508598); settings: patient-derived ovarian cancer cells, CellTiter-Glo viability, 144 h, stronger effect = lower value
# [9] = target: NAD(+) hydrolase SARM1 (Homo sapiens) (UniProt Q6SZW1); test: SARM1 TIR NADase inhibitors, cell lysate, NAD-Glo luminescence (AID 1508614;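 active means compound whose remaining NAD level is above about 45 nM, limit read from the data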); settings: SAM-TIR HEK293T lysate NADase, at 1 µM, stronger effect = higher value
# NAD(+) hydrolase SARM1 (Homo sapiens), sequence (Q6SZW1 whole entry, looked up, the tested form may be a part): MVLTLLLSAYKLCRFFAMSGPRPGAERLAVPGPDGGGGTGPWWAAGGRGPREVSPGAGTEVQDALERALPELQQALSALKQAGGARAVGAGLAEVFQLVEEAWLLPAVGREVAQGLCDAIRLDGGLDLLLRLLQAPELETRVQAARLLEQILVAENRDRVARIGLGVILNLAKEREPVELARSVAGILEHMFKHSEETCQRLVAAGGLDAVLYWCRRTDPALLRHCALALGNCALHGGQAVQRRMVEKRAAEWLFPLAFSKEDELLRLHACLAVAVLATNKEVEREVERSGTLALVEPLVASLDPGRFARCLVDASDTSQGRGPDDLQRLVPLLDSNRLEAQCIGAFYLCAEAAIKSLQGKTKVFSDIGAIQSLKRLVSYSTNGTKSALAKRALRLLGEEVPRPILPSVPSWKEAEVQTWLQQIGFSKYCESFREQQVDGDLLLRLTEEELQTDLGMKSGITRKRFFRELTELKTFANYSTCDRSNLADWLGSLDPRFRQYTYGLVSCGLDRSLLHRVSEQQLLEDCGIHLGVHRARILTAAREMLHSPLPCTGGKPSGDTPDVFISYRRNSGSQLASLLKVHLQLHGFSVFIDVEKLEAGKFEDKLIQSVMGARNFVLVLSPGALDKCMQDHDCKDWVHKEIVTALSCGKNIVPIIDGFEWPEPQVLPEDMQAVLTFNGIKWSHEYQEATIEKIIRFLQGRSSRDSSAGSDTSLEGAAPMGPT
# [10] = target: Mitogen-activated protein kinase 7 (Homo sapiens) (UniProt Q13164); test: ERK5 transactivation activators in reporter cells, primary screen, cell-based, HTS (AID 1508626;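 active means luciferase signal above three times the same-plate solvent-only control wells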;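 further: luciferase driven by Gal4-ERK5 fusion binding five Gal4 sites before minimal TATA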); settings: HeLa Gal4-ERK5 transactivation, 18 h, at 5 µM, stronger effect = higher value
# Mitogen-activated protein kinase 7 (Homo sapiens), sequence (Q13164 whole entry, looked up, the tested form may be a part): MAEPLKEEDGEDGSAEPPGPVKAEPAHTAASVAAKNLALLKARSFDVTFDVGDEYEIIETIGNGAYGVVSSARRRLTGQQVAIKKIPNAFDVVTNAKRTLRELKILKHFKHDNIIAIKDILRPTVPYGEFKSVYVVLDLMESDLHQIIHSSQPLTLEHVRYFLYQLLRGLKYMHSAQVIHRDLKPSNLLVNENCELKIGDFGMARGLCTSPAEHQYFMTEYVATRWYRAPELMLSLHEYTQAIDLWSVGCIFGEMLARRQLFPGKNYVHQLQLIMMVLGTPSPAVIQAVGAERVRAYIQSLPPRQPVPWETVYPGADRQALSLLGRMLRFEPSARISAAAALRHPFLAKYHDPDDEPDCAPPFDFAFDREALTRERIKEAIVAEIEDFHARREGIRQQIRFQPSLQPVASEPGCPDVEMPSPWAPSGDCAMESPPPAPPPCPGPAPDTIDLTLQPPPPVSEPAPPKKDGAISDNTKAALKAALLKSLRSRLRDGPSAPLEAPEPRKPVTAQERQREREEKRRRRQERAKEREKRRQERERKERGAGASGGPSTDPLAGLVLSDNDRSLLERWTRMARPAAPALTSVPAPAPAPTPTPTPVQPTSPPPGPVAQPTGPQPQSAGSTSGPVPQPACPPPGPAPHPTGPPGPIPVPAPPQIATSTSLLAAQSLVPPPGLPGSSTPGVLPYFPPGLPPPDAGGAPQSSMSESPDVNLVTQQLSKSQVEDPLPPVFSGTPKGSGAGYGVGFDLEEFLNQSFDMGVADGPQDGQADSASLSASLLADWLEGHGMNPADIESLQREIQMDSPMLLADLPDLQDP
# [11] = viability rescue of complex I mutant cybrids, primary screen, cell-based, galactose medium, ATP luminescence (AID 1645843;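 active means z-score of at least 1.8 in each of two replicates, scored against plate mean and spread of sample wells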;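 further: positive z means more ATP and so rescue of galactose-driven cybrid death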); settings: complex I mutant cybrid cells, 72 h, stronger effect = higher value
# F380Y = test: modulators of BK channel variants, profiling panel, selectivity assay, cell-based, U2OS BacMam, thallium flux, beta subunits (AID 1259406;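 active means thallium flux through the channel raised or lowered by more than 3 SD from vehicle-only wells, actives on both sides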;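 further: initial slope of Thallos dye fluorescence rise after thallium is added; log ratio against the mean of 0.3% DMSO vehicle wells on the same plate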); settings: at 30 µM
# F380Y/beta2Delta = test: as above; settings: at 30 µM
# [12] = target: Calcium-activated potassium channel subunit alpha-1 (Homo sapiens) + Leucine-rich repeat-containing protein 26 (Homo sapiens) (UniProt Q12791+Q2I0M4); test: as above; settings: F380Y/Slo1WT/gamma1, at 30 µM
# Calcium-activated potassium channel subunit alpha-1 (Homo sapiens) + Leucine-rich repeat-containing protein 26 (Homo sapiens), sequence (Q2I0M4 whole entry, looked up, one chain of several): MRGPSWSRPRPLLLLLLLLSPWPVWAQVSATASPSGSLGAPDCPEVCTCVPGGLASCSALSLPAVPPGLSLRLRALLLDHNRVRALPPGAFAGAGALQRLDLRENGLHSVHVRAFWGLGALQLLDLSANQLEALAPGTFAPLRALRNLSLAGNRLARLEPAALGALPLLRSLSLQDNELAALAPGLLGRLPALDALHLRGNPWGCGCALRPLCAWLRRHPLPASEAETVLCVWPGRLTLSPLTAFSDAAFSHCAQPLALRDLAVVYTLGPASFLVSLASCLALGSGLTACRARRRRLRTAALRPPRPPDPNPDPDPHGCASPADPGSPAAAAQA
# R275C = test: as above; settings: at 30 µM
# R275C/beta1 = test: as above; settings: at 30 µM
# R275C/beta2Delta = test: as above; settings: at 30 µM
# [13] = liver-stage malaria parasite growth inhibition, primary screen, cell-based, HepG2, luciferase luminescence, HepG2 viability (AID 624349; in the data active means parasite load remaining mostly below about 12%, no sharp cut-off; inactive means mostly above about 10%;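 further: 100% = mean of DMSO negative control wells on the same plate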); settings: P. berghei liver stage in HepG2, luciferase luminescence, concentration not given here; parasite load remaining: stronger effect = lower value; viability: measured here: HepG2 viability without parasites
# [14] = sensitizers of A549 cells to miR-34 induction, primary screen, imaging, A549 dox-inducible miR-34, nuclei and caspase counts (AID 1347080;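 active means compounds whose cell count with miR-34 switched on is under 0.7 times the count with it off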); settings: A549 miR-34 inducible, Hoechst nuclei count, 48 h
# [15] = survival rescue of mitochondrial mutant cells in low glucose, primary screen, MELAS cybrids, Rieske KO mouse fibroblasts, CellTiter-Glo (AID 1508586);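 further: z relative to plate mean and SD of compound and empty wells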
# [16] = measured here: epithelial PC-3E GFP cell survival
# [17] = measured here: mesenchymal TEM4-18 mCherry cell survival
smiles,measurement,setting,value
CCc1ccc(CCOc2ccc(CC3SC(=O)NC3=O)cc2)nc1 (stereo not given),fluorescence ratio,[1],1.03 (inactive)
same,inhibition,[2],0.4% (inactive)
same,inhibition,[3],3.75% (inactive)
same,fluorescence ratio,[4],0.9 (inactive)
same,inhibition,[5],6.81% (inactive)
same,mean signal,[6],259 (inactive)
same,red/green cell ratio (normalised),[7],1.07 (inactive)
same,normalised cell number,[7]; [16],1.18
same,normalised cell number,[7]; [17],1.27
same,viability,"[8]; at 0.000305 µM, OCI-C5x cells, with rucaparib 10 µM, 100% = cells with rucaparib alone",119% (inactive)
same,viability,"[8]; at 0.000305 µM, OCI-C5x cells, without rucaparib",118% (inactive)
same,viability,"[8]; at 0.000305 µM, OCI-P5x cells, with rucaparib 20 µM, 100% = cells with rucaparib alone",88.4% (active)
same,viability,"[8]; at 0.000305 µM, OCI-P5x cells, without rucaparib",95.9% (active)
same,viability,"[8]; at 0.00122 µM, OCI-C5x cells, with rucaparib 10 µM, 100% = cells with rucaparib alone",120% (inactive)
same,viability,"[8]; at 0.00122 µM, OCI-C5x cells, without rucaparib",116% (inactive)
same,viability,"[8]; at 0.00122 µM, OCI-P5x cells, with rucaparib 20 µM, 100% = cells with rucaparib alone",97.3% (active)
same,viability,"[8]; at 0.00122 µM, OCI-P5x cells, without rucaparib",100% (inactive)
same,viability,"[8]; at 0.00488 µM, OCI-C5x cells, with rucaparib 10 µM, 100% = cells with rucaparib alone",108% (inactive)
same,viability,"[8]; at 0.00488 µM, OCI-C5x cells, without rucaparib",126% (inactive)
same,viability,"[8]; at 0.00488 µM, OCI-P5x cells, with rucaparib 20 µM, 100% = cells with rucaparib alone",102% (inactive)
same,viability,"[8]; at 0.00488 µM, OCI-P5x cells, without rucaparib",105% (inactive)
same,viability,"[8]; at 0.0195 µM, OCI-C5x cells, with rucaparib 10 µM, 100% = cells with rucaparib alone",120% (inactive)
same,viability,"[8]; at 0.0195 µM, OCI-C5x cells, without rucaparib",126% (inactive)
same,viability,"[8]; at 0.0195 µM, OCI-P5x cells, with rucaparib 20 µM, 100% = cells with rucaparib alone",105% (inactive)
same,viability,"[8]; at 0.0195 µM, OCI-P5x cells, without rucaparib",104% (inactive)
same,viability,"[8]; at 0.0781 µM, OCI-C5x cells, with rucaparib 10 µM, 100% = cells with rucaparib alone",124% (inactive)
same,viability,"[8]; at 0.0781 µM, OCI-C5x cells, without rucaparib",113% (inactive)
same,viability,"[8]; at 0.0781 µM, OCI-P5x cells, with rucaparib 20 µM, 100% = cells with rucaparib alone",101% (inactive)
same,viability,"[8]; at 0.0781 µM, OCI-P5x cells, without rucaparib",110% (inactive)
same,viability,"[8]; at 0.313 µM, OCI-C5x cells, with rucaparib 10 µM, 100% = cells with rucaparib alone",105% (inactive)
same,viability,"[8]; at 0.313 µM, OCI-C5x cells, without rucaparib",115% (inactive)
same,viability,"[8]; at 0.313 µM, OCI-P5x cells, with rucaparib 20 µM, 100% = cells with rucaparib alone",103% (inactive)
same,viability,"[8]; at 0.313 µM, OCI-P5x cells, without rucaparib",113% (inactive)
same,viability,"[8]; at 1.25 µM, OCI-C5x cells, with rucaparib 10 µM, 100% = cells with rucaparib alone",111% (inactive)
same,viability,"[8]; at 1.25 µM, OCI-C5x cells, without rucaparib",123% (inactive)
same,viability,"[8]; at 1.25 µM, OCI-P5x cells, with rucaparib 20 µM, 100% = cells with rucaparib alone",104% (inactive)
same,viability,"[8]; at 1.25 µM, OCI-P5x cells, without rucaparib",118% (inactive)
same,viability,"[8]; at 5 µM, OCI-C5x cells, with rucaparib 10 µM, 100% = cells with rucaparib alone",105% (inactive)
same,viability,"[8]; at 5 µM, OCI-C5x cells, without rucaparib",123% (inactive)
same,viability,"[8]; at 5 µM, OCI-P5x cells, with rucaparib 20 µM, 100% = cells with rucaparib alone",103% (inactive)
same,viability,"[8]; at 5 µM, OCI-P5x cells, without rucaparib",111% (inactive)
same,remaining NAD,[9],10 nM (inactive)
same,luciferase signal,[10],48 AU (inactive)
same,z-score,[11],0.365 (inactive) and 1.53 (inactive)
same,log fold change Tl+ flux,F380Y,0.00439 (inactive)
same,log fold change Tl+ flux,F380Y/beta2Delta,0.0296 (inactive)
same,log fold change Tl+ flux,[12],0.0101 (inactive)
same,log fold change Tl+ flux,R275C,-0.057 (inactive)
same,log fold change Tl+ flux,R275C/beta1,-0.028 (inactive)
same,log fold change Tl+ flux,R275C/beta2Delta,-0.0196 (inactive)
COc1ccc(-c2cc(=O)c3c(OC)c(OC)c(OC)c(OC)c3o2)cc1OC,parasite load remaining,[13],46.2% (inactive)
same,viability,[13],66.9%
same,fluorescence ratio,[1],1.01 (inactive)
same,inhibition,[2],-1.19% (inactive)
same,inhibition,[3],-2.41% (inactive)
same,fluorescence ratio,[4],0.96 (inactive)
same,inhibition,[5],2.3% (inactive)
same,mean signal,[6],277 (inactive)
same,red/green cell ratio (normalised),[7],1.15 (inactive)
same,normalised cell number,[7]; [16],0.98
same,normalised cell number,[7]; [17],1.13
same,fold change,"[14]; stronger effect = lower value, cell number ratio, induced over uninduced",0.981 (inactive) and 0.97 (inactive)
same,fold change,[14]; measured here: relative caspase fold change +Dox/-Dox,1.14 and 0.279
same,cell count,"[14]; measured here: total cells with miR-34 induction, stronger effect = lower value",9210 and 7680
same,cell count,[14]; measured here: total cells without miR-34 induction,9390 and 7920
same,z-score,"[15]; MELAS cybrid survival, CellTiter-Glo 48 h, stronger effect = higher value",-0.237
same,z-score,"[15]; Rieske KO mouse fibroblast survival, CellTiter-Glo 72 h",2.19
same,luciferase signal,[10],48 AU (inactive)
same,z-score,[11],0.845 (inactive)
same,log fold change Tl+ flux,F380Y,0.00321 (inactive)
same,log fold change Tl+ flux,F380Y/beta2Delta,0.0292 (inactive)
same,log fold change Tl+ flux,[12],-0.341 (active)
same,log fold change Tl+ flux,R275C,-0.784 (active)
same,log fold change Tl+ flux,R275C/beta1,-0.176 (active)
same,log fold change Tl+ flux,R275C/beta2Delta,-0.278 (active)
